The panel holds about 83,000 compounds, 20% with a hit somewhere; the sample as a whole holds those more often.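 96-well plates, one dose, 48 hours. Percent growth reported; active if below 10.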 Active and inactive are the calls of the source.
How the values were obtained:
Assay in all cases: NCI-60 one-dose screen, 48 h (100 = growth as untreated, 0 = no growth, -100 = all killed)
Settings in all cases: 10 µM unless noted
NCI-H23 lung = system: NCI-H23 lung
NCI-H226 lung = system: NCI-H226 lung
NCI-H322M lung = system: NCI-H322M lung
HOP-62 NSCLC = system: HOP-62 NSCLC
NCI-H460 lung = system: NCI-H460 lung
HOP-92 NSCLC = system: HOP-92 NSCLC
NCI-H522 lung = system: NCI-H522 lung
A549/ATCC NSCLC = system: A549/ATCC NSCLC
786-0 renal = system: 786-0 renal
COLO 205 colon = system: COLO 205 colon
DU-145 prostate = system: DU-145 prostate
K-562 leukemia = system: K-562 leukemia
MALME-3M melanoma = system: MALME-3M melanoma
MDA-MB-231 breast = system: MDA-MB-231 breast
RXF 393 renal = system: RXF 393 renal
SF-268 CNS = system: SF-268 CNS
SF-295 CNS = system: SF-295 CNS
SF-539 CNS = system: SF-539 CNS
UACC-257 melanoma = system: UACC-257 melanoma
M14 melanoma = system: M14 melanoma

Measured: growth

CCNCC(C)(C)O
inactive: NCI-H23 lung 99.1% | NCI-H226 lung 105% | NCI-H322M lung 98% | HOP-62 NSCLC 100% | NCI-H460 lung 113% | HOP-92 NSCLC 84.4% | NCI-H522 lung 109% | A549/ATCC NSCLC 96.1% | 786-0 renal 103% | COLO 205 colon 113% | DU-145 prostate 118% | K-562 leukemia 111% | MALME-3M melanoma 100% | MDA-MB-231 breast 94.9% | RXF 393 renal 117% | SF-268 CNS 119% | SF-295 CNS 103% | SF-539 CNS 102% | UACC-257 melanoma 98.7% | M14 melanoma 95.5%

CCCNS(=O)(=O)c1ccc(Cl)cc1
inactive: NCI-H23 lung 104% | NCI-H226 lung 113% | NCI-H322M lung 93.6% | HOP-62 NSCLC 86.6% | NCI-H460 lung 103% | HOP-92 NSCLC 104% | NCI-H522 lung 96.6% | A549/ATCC NSCLC 94.5% | 786-0 renal 97.6% | COLO 205 colon 102% | DU-145 prostate 109% | K-562 leukemia 104% | MALME-3M melanoma 105% | MDA-MB-231 breast 102% | RXF 393 renal 114% | SF-268 CNS 106% | SF-295 CNS 87.8% | SF-539 CNS 98.1% | UACC-257 melanoma 101% | M14 melanoma 101%

CC(C)c1ncc([N+](=O)[O-])n1C
inactive: NCI-H23 lung 103% | NCI-H226 lung 102% | NCI-H322M lung 126% | HOP-62 NSCLC 118% | NCI-H460 lung 106% | HOP-92 NSCLC 104% | NCI-H522 lung 96.4% | A549/ATCC NSCLC 96.9% | 786-0 renal 108% | COLO 205 colon 108% | DU-145 prostate 122% | K-562 leukemia 123% | MALME-3M melanoma 129% | MDA-MB-231 breast 118% | RXF 393 renal 115% | SF-268 CNS 121% | SF-295 CNS 127% | SF-539 CNS 98.2% | UACC-257 melanoma 97.2% | M14 melanoma 103%

COC(c1ccc2c(c1)OCO2)C(C)Br (stereo unspecified)
inactive: NCI-H23 lung 95.2% | NCI-H226 lung 93.1% | NCI-H322M lung 100% | HOP-62 NSCLC 82.8% | NCI-H460 lung 104% | HOP-92 NSCLC 74.9% | NCI-H522 lung 84.6% | A549/ATCC NSCLC 94% | 786-0 renal 112% | COLO 205 colon 94.5% | DU-145 prostate 109% | K-562 leukemia 87.3% | MALME-3M melanoma 98.3% | MDA-MB-231 breast 94.8% | RXF 393 renal 99.9% | SF-268 CNS 107% | SF-295 CNS 101% | SF-539 CNS 92.5% | M14 melanoma 97.1%

O=S(=O)(O)c1cccnc1
inactive: NCI-H23 lung 115% | NCI-H226 lung 105% | NCI-H322M lung 84.6% | HOP-62 NSCLC 114% | NCI-H460 lung 109% | HOP-92 NSCLC 142% | NCI-H522 lung 109% | A549/ATCC NSCLC 125% | 786-0 renal 103% | COLO 205 colon 105% | DU-145 prostate 122% | K-562 leukemia 105% | MALME-3M melanoma 90.1% | MDA-MB-231 breast 103% | SF-268 CNS 103% | SF-295 CNS 108% | SF-539 CNS 95.8% | UACC-257 melanoma 123% | M14 melanoma 140%

Cc1ccnc(Nc2nc3ccccc3[nH]2)n1
inactive: NCI-H23 lung 104% | NCI-H226 lung 108% | NCI-H322M lung 103% | HOP-62 NSCLC 97.4% | NCI-H460 lung 100% | HOP-92 NSCLC 99.5% | NCI-H522 lung 103% | A549/ATCC NSCLC 108% | 786-0 renal 94% | COLO 205 colon 113% | DU-145 prostate 123% | K-562 leukemia 97.8% | MALME-3M melanoma 104% | MDA-MB-231 breast 109% | RXF 393 renal 116% | SF-295 CNS 102% | SF-539 CNS 98% | UACC-257 melanoma 105% | M14 melanoma 97%

O=C(c1ccc(Cl)cc1)N1CCCCC1
inactive: NCI-H23 lung 95.6% | NCI-H226 lung 95.4% | NCI-H322M lung 106% | HOP-62 NSCLC 96.7% | NCI-H460 lung 101% | HOP-92 NSCLC 97.4% | NCI-H522 lung 93.6% | A549/ATCC NSCLC 95.4% | 786-0 renal 102% | COLO 205 colon 104% | DU-145 prostate 115% | K-562 leukemia 97.2% | MALME-3M melanoma 109% | MDA-MB-231 breast 94.4% | SF-268 CNS 104% | SF-295 CNS 99.2% | SF-539 CNS 98.5% | UACC-257 melanoma 94% | M14 melanoma 104%

Cc1cccnc1NC1OC(=O)c2ccccc21 (stereo unspecified)
inactive: NCI-H23 lung 100% | NCI-H226 lung 98.6% | NCI-H322M lung 96.2% | HOP-62 NSCLC 99.7% | NCI-H460 lung 105% | HOP-92 NSCLC 119% | NCI-H522 lung 88.6% | A549/ATCC NSCLC 96.2% | 786-0 renal 99.6% | COLO 205 colon 101% | DU-145 prostate 102% | K-562 leukemia 101% | MALME-3M melanoma 93.7% | MDA-MB-231 breast 115% | RXF 393 renal 118% | SF-268 CNS 124% | SF-539 CNS 109% | UACC-257 melanoma 100% | M14 melanoma 95.7%

CC(C)(CC(=O)O)CC(=O)O
inactive: NCI-H23 lung 100% | NCI-H226 lung 96.5% | NCI-H322M lung 96.7% | HOP-62 NSCLC 111% | NCI-H460 lung 102% | HOP-92 NSCLC 96.6% | NCI-H522 lung 98.5% | A549/ATCC NSCLC 101% | 786-0 renal 102% | COLO 205 colon 119% | DU-145 prostate 111% | K-562 leukemia 107% | MALME-3M melanoma 107% | MDA-MB-231 breast 95.5% | SF-268 CNS 102% | SF-295 CNS 110% | SF-539 CNS 95% | UACC-257 melanoma 113% | M14 melanoma 101%

Cc1ccc(NC(=S)N2CCOCC2)cc1C
inactive: NCI-H23 lung 107% | NCI-H226 lung 92.4% | NCI-H322M lung 85.5% | HOP-62 NSCLC 99.7% | NCI-H460 lung 106% | HOP-92 NSCLC 95% | NCI-H522 lung 84.2% | A549/ATCC NSCLC 96.8% | 786-0 renal 97% | COLO 205 colon 118% | DU-145 prostate 109% | K-562 leukemia 95.4% | MALME-3M melanoma 93.8% | MDA-MB-231 breast 99.9% | SF-268 CNS 110% | SF-295 CNS 96.2% | SF-539 CNS 103% | UACC-257 melanoma 93.5% | M14 melanoma 93.1%

ON1CCCC1
inactive: NCI-H23 lung 108% | NCI-H226 lung 103% | NCI-H322M lung 108% | HOP-62 NSCLC 108% | NCI-H460 lung 109% | HOP-92 NSCLC 92.4% | NCI-H522 lung 91.9% | A549/ATCC NSCLC 100% | 786-0 renal 98.4% | COLO 205 colon 113% | DU-145 prostate 113% | K-562 leukemia 90.7% | MALME-3M melanoma 106% | MDA-MB-231 breast 114% | RXF 393 renal 107% | SF-268 CNS 106% | SF-539 CNS 108% | UACC-257 melanoma 102% | M14 melanoma 104%

O=[N+]([O-])c1c(Cl)ncnc1Cl
inactive: NCI-H23 lung 111% | NCI-H226 lung 100% | NCI-H322M lung 125% | HOP-62 NSCLC 104% | NCI-H460 lung 93.2% | HOP-92 NSCLC 85.7% | NCI-H522 lung 97.3% | A549/ATCC NSCLC 92.8% | 786-0 renal 109% | COLO 205 colon 113% | DU-145 prostate 110% | K-562 leukemia 109% | MALME-3M melanoma 104% | MDA-MB-231 breast 120% | RXF 393 renal 108% | SF-539 CNS 88.9% | UACC-257 melanoma 86% | M14 melanoma 118%

CNc1ccccc1C(=O)N/N=C/C=C/c1ccccc1
active: NCI-H522 lung -18.1% | COLO 205 colon -1.61% | K-562 leukemia 8.9% | SF-295 CNS -0.27%
inactive: NCI-H23 lung 39.1% | NCI-H226 lung 66.7% | NCI-H322M lung 30.8% | HOP-62 NSCLC 26.9% | NCI-H460 lung 11% | HOP-92 NSCLC 69.3% | A549/ATCC NSCLC 30.7% | 786-0 renal 35.3% | DU-145 prostate 14.9% | MALME-3M melanoma 31.5% | MDA-MB-231 breast 49.3% | SF-268 CNS 34.9% | SF-539 CNS 21.7% | UACC-257 melanoma 39.1% | M14 melanoma 17.1%

CN(C)c1ncnc2c1cnn2C
inactive: NCI-H23 lung 103% | NCI-H226 lung 98.9% | NCI-H322M lung 102% | HOP-62 NSCLC 95.8% | NCI-H460 lung 103% | HOP-92 NSCLC 89.2% | NCI-H522 lung 106% | A549/ATCC NSCLC 93.9% | 786-0 renal 99% | COLO 205 colon 107% | DU-145 prostate 104% | K-562 leukemia 97% | MALME-3M melanoma 103% | MDA-MB-231 breast 109% | SF-268 CNS 84.6% | SF-295 CNS 94.5% | SF-539 CNS 94.2% | UACC-257 melanoma 84.2% | M14 melanoma 103%

C[n+]1cc2cc3c(cc2c2ccccc21)OCO3
active: MALME-3M melanoma -0.635% | SF-268 CNS -0.333% | SF-295 CNS 9.18%
inactive: NCI-H23 lung 42.7% | NCI-H226 lung 55.3% | NCI-H322M lung 39% | HOP-62 NSCLC 33.7% | NCI-H460 lung 59.2% | HOP-92 NSCLC 82% | NCI-H522 lung 30.8% | A549/ATCC NSCLC 15.1% | 786-0 renal 51.4% | COLO 205 colon 75.6% | DU-145 prostate 57.3% | K-562 leukemia 49.1% | MDA-MB-231 breast 90.1% | SF-539 CNS 38.8% | UACC-257 melanoma 69.5% | M14 melanoma 81.4%

Nc1nc2nnc(-c3ccccc3)c(-c3ccccc3)n2n1
inactive: NCI-H23 lung 97.2% | NCI-H226 lung 88.3% | NCI-H322M lung 110% | HOP-62 NSCLC 16.7% | NCI-H460 lung 100% | HOP-92 NSCLC 61.4% | NCI-H522 lung 109% | A549/ATCC NSCLC 101% | 786-0 renal 111% | COLO 205 colon 101% | DU-145 prostate 98.8% | K-562 leukemia 96.3% | MALME-3M melanoma 125% | MDA-MB-231 breast 88.7% | SF-268 CNS 103% | SF-295 CNS 71% | SF-539 CNS 80.9% | UACC-257 melanoma 103% | M14 melanoma 127%

Reference: PubChem BioAssay (NCI)
